Compounds without any hit were thinned out: in the full panel of roughly 83,000, 20% have a hit.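 In brief: 96-well plates, 48 h treatment, single concentration, percent growth endpoint.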 Unmarked numbers belong to inactive results. Activity calls are given as the source filed them.
Test system: SK-MEL-28 melanoma
Experiment: NCI-60 one-dose screen, 48 h (100 = growth as untreated, 0 = no growth, -100 = all killed)
Conditions: 10 µM
Method: Growth inhibition of the SK-MEL-28 human tumor cell line is measured as a screen for anti-cancer activity. Cells are grown in 96 well plates and exposed to the test compound for 48 hours. Compounds are tested at a single concentration, which is 10^-5 M for most compounds. The reported endpoint is percent growth (GI% or GIPRCNT), where numbers from 0 - 100% represent growth inhibition, and numbers from -100% - 0 represent cell death. For example, a value of 40 represents 60% growth inhibition. A value of 0 means no net growth occurred over the course of the experiment. A value of -40 indicates 40% of cells at the beginning of the experiment died by the end of the experiment. A value of -100 means all cells are dead at the end of the experiment.
NCI-60 Human Tumor Cell Lines Screen was performed using the standard one-dose NCI protocol, which is described in more detail at https://dtp.cancer.gov/discovery_development/nci-60/default.htm.
Compounds with GIPRCNT values below 10 were considered active. Activity score was based on GIPRCNT using the following formula: […]
Score is 0 for GIPRCNT values of 100 or above, 50 for GIPRCNT values of 0, and 100 for GIPRCNT values of -100.

First: COc1ccc(COC(=O)CC(C)C)cc1
Second: COc1ccc(/C(CS(=O)(=O)c2ccccc2)=N\O)cc1
The growth of the first is higher: 110% for the first, 100% for the second.

Going from `CCN1CCN(c2ccc(Nc3ncnc4c3nnn4CCc3cc(OC)cc(OC)c3)cc2)CC1` to `COc1ccc(N2CCN(c3nc(-c4ccccc4)c(C#N)c(=O)[nH]3)CC2)cc1`, the growth rises from 101% to 110%.

Compared with `Cc1[nH]nc2c(=S)[nH]c(=O)[nH]c12`, `Cn1c(=O)c2[nH]c(C(O)c3ccc(Cl)cc3)nc2n(C)c1=O` (stereo not given) is higher in growth: 102% for the first, 108% for the second.

First: C/C(=N\NC(N)=S)C(C)(C)O
Second: CCOC(=O)/C(C#N)=C(/C)C1CC1
The growth of the first is lower: 98.5% for the first, 106% for the second.

Going from `CC1(C)CC(=O)c2c(nc3ccc(Cl)cc3c2-c2ccccc2)C1` to `Cc1nc2ccc(-n3c(-c4ccc(Cl)cc4)nc4ccccc4c3=O)cc2n1Cc1ccccc1`, the growth falls from 174% to 107%.

Going from `COc1ccccc1CNCCCN1C(=O)c2ccc3c4c(ccc(c24)C1=O)C(=O)N(CCCNCCNCCCN)C3=O` to `Cc1ccc2c3c(cccc13)-c1ccccc1C2=O`, the growth rises from 25.4% to 121%.

Going from `COc1cc(Cl)cc(-c2nn(-c3cccc(NC(=O)Nc4cccc(C(F)(F)F)c4)c3)cc2-c2ccncc2)c1` to `O=C(NCc1cn(Cc2cccc(Oc3ccccc3)c2)nn1)c1cccnc1Nc1ccccc1`, the growth rises from 14.1% to 47.8%.

Compared with `O=C(c1ccc(Cl)cc1)c1no[n+]([O-])c1C(=O)c1ccc(Cl)cc1`, `COCCOC(=O)NC(=O)Nc1ccc(C(=O)c2ccc(Cl)cc2)cc1` is lower in growth: 117% for the first, 62.6% for the second.

Compared with `CCOc1nc(-c2ccccc2)cc2c(O)c(C(=O)N/N=C/c3ccc(OC)cc3)[nH]c(=O)c12`, `COc1cc(/C=C/C(=O)c2cc(-c3ccccc3)ccc2O)cc(OC)c1OC` is lower in growth: 114% for the first, 98.1% for the second.

First: N#C/C(=C\N1C(=O)/C(=C/c2cccc([N+](=O)[O-])c2)SC1=S)c1nc2ccccc2s1
Second: COC(=O)c1cnc2c(c1)Oc1ccccc1-c1ccnn1-2
The growth of the first is lower: 92.4% for the first, 116% for the second.

First: Cc1cc(C)c2c(Nc3ncnc4c3sc3nc(C)cc(C)c34)n[nH]c2n1
Second: COc1cc(C(=O)n2nc(N)c3c(C)cc(C)nc32)cc(OC)c1OC
The growth of the first is lower: 94.5% for the first, 97.6% for the second.

Compared with `COc1ccc(-c2[nH]ncc2/C=C/c2cc(C(F)(F)F)[nH]c(=O)n2)cc1`, `COc1ccc(-c2[nH]ncc2-c2cc(OC)c(OC)c(OC)c2)cc1` is lower in growth: 114% for the first, 37.2% for the second.

Compared with `COc1ccc(/C=C(\c2cc(OC)c(OC)c(OC)c2)c2nnc(-c3cccs3)o2)cc1`, `COc1ccc(Cn2cc3c(c2-c2cc(OC)c(OC)c(OC)c2)CCc2cnoc2-3)cc1N` is lower in growth: 69.7% for the first, 62% for the second.

Compared with `COc1ccc(Nc2nc(NCc3ccccc3)c3ccccc3n2)cc1`, `Cc1ccc(NS(=O)(=O)c2ccccc2)c(NS(=O)(=O)c2ccccc2)c1` is higher in growth: 67.7% for the first, 116% for the second.

First: C[n+]1c(/C=C/c2c[nH]c3ccccc23)ccc2ccccc21
Second: CC(Oc1ccc(Cl)cc1)c1ccccc1 (stereo not given)
The growth of the first is lower: 84.8% for the first, 106% for the second.

Going from `COc1nc2c(c(=O)[nH]1)C(c1ccc(Oc3ccnc4cc(Cl)ccc34)c(OC)c1)C=C(c1cc(OC)c(OC)c(OC)c1)N2` (stereo not given) to `Nc1cc2c(cc1Cl)-c1ccc(Cl)cc1C2=O`, the growth falls from 116% to 109%.

Going from `c1ccc(OCCC[P+](c2ccccc2)(c2ccccc2)c2ccccc2)cc1` to `COc1ccc(/C=C2\SC(=S)N(CCCN3CCOCC3)C2=O)c(OC)c1`, the growth rises from 26% to 106%.

`Nc1nc2c(ncn2C2OC3COP(=O)(O)OC4C(COP(=O)(O)OC2C3O)OC(n2cnc3c(N)ncnc32)C4O)c(=O)[nH]1` (stereo not given) showed a growth of 113%.

`N=C(N)c1ccc(-c2ccc(-c3ccccc3)s2)cc1F` was tested, and the growth was -96.2% (active).
`Cc1cc(C(C)(C)CC(C)(C)C)ccc1OCCOCC[N+](C)(C)Cc1ccccc1` was tested, and the growth was -92% (active).
For `CCCc1c(CC)c(=N)c2ccccc2n1C`, the growth was -80.8% (active).
With `C=CCn1c(C)nc2cc(Nc3nc(Nc4ccc5nc(C)n(CC=C)c5c4)c4ccccc4n3)ccc21` the growth was -88% (active).
In the case of `NC1CCC(Nc2nc(NCc3cc(Cl)ccc3O)c3ncn(C4CCCC4)c3n2)CC1` (stereo not given), the growth is reported as -44.7% (active).
